Data: publication PMC13083723 (Patterns, 2026)
Out of some 5,400 compounds screened, about 190 (3.5%) showed an effect of 50% or more. Only a selection was taken, and strong results are over-represented in it overall. Positions of bridges follow the written chain, without caps; N, C: chain ends. Non-standard residues stand in square brackets, D forms with d. Residues, ends and D or L forms follow the SMILES beside them. *: point of attachment. Heptanoyl(5-Me) = CCC(C)CCCC(=O)*; Dab = NCC[C@H](N)C(=O)O

Each compound was assayed on Vero-E6 (assay: primary screen, phospholipidosis by LipidTOX staining; higher = more effect of the substance). Details: 10 µM.
Summary of the method: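 Single-concentration screen at 10 μM, with DMSO 0.1 v/v % and amiodarone 10 μM as controls. Read-out is LipidTOX Red phospholipid staining, which tolerates aldehyde fixation, in Vero-E6 cells.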

Q: How did the result_ITMP turn out when `CC1(C)[C@@H]2C[C@@H](O)[C@@](C)(O)[C@H]1C2` was run?
A: -10.7%

Q: Which result_ITMP does the source give for `COc1cc2c(NC3CCN(C(C)C)CC3)nc(N3CCC(F)(F)CC3)nc2cc1OCCCN1CCCC1` here?
A: 8.94%

Q: How did the result_ITMP turn out when `Cn1ncc(Cl)c1-c1cc(C(=O)N[C@H](CN)Cc2ccc(F)c(F)c2)oc1Cl` was run?
A: 82.6%

Q: For `COc1cccc(CCc2ccccc2OCC(CN(C)C)OC(=O)CCC(=O)O)c1` (stereo not drawn), which result_ITMP is on record?
A: 64.3%

Q: With `CCC(C)CCCC(=O)N[C@@H](CCN)C(=O)N[C@H](C(=O)N[C@@H](CCN)C(=O)N[C@H]1CCNC(=O)[C@H]([C@@H](C)O)NC(=O)[C@H](CCN)NC(=O)[C@H](CCN)NC(=O)[C@H](CC(C)C)NC(=O)[C@@H](CC(C)C)NC(=O)[C@H](CCN)NC1=O)[C@@H](C)O` (stereo partly drawn) [R4A_0005175_001 / SPE_A18924964] ({Heptanoyl(5-Me)}-[Dab]T[Dab][Dab][Dab][dL]L[Dab][Dab]T; lactam 4-C) as the compound, how does the result_ITMP read?
A: -1.3%

Q: How did the result_ITMP turn out when `C[C@@H](NCCCc1cccc(C(F)(F)F)c1)c1cccc2ccccc12` was run?
A: 61.8%

Q: Which result_ITMP does the source give for `CCN(CC)CCO[C@H]1CC[C@@]2(C)C(=CC[C@@H]3[C@@H]2CC[C@]2(C)C(=O)CC[C@@H]32)C1` here?
A: 61%

Q: With `CN(C)CCC(c1ccc(Cl)cc1)c1ccccn1` (stereo not drawn) [R4A_0004036_001 / SPE_A04553218] as the compound, how does the result_ITMP read?
A: 16%

Q: Which result_ITMP does the source give for `C[C@]12CCC(=O)C=C1CC[C@@H]1[C@@H]2CC[C@@]2(C)[C@H]1CC[C@]2(O)C(=O)CO` here?
A: -5.73%

Q: With `O=c1ccc2[nH]cc(C3=CCNCC3)c2[nH]1` as the compound, how does the result_ITMP read?
A: -1.73%

Q: With `OCc1ccc(-c2nn(Cc3ccccc3)c3ccccc23)o1` as the compound, how does the result_ITMP read?
A: -1.24%

Q: How did the result_ITMP turn out when `C[C@]12CCC(=O)C=C1CC[C@@H]1[C@@H]2CC[C@@]2(C)[C@H]1CC[C@]2(C)O` was run?
A: 0.46%

Q: Which result_ITMP does the source give for `C[C@@]12C(=O)OC(=O)[C@]1(C)[C@H]1CC[C@@H]2O1` here?
A: 7.41%

Q: Which result_ITMP does the source give for `COc1ccc2c3c([nH]c2c1)[C@H](CC(C)C)N1C(=O)[C@H](CCC(=O)OC(C)(C)C)NC(=O)[C@@H]1C3` here?
A: -1.42%

Q: How did the result_ITMP turn out when `c1ccc(CC(c2ccccc2)N2CCCCC2)cc1` (racemic) was run?
A: 6.03%

Q: How did the result_ITMP turn out when `CN1[C@@H]2CC[C@H]1C[C@@H](OC(=O)C(O)c1ccccc1)C2` (stereo partly drawn) was run?
A: -3.26%

Q: With `O=C([O-])CCC/C=C\C[C@@H]1[C@@H](/C=C/[C@@H](O)COc2cccc(Cl)c2)[C@H](O)C[C@@H]1O` (racemic) as the compound, how does the result_ITMP read?
A: -1.06%

Q: With `C[C@@H]1CCC[C@H](C)N1NC(=O)c1ccc(Cl)c(S(N)(=O)=O)c1` as the compound, how does the result_ITMP read?
A: 3.56%

Q: With `C[C@H](CCC(=O)NCCS(=O)(=O)O)[C@H]1CC[C@H]2[C@@H]3[C@@H](O)C[C@@H]4C[C@H](O)CC[C@]4(C)[C@H]3CC[C@]12C` as the compound, how does the result_ITMP read?
A: 3.34%

Q: `CN(C)CC[C@@H](c1ccc(Cl)cc1)c1ccccn1` [R4A_0004036_001 / SPE_K39462424] was tested. Which result_ITMP did it give?
A: 22.6%

Q: `Nc1nc(S)c2nc[nH]c2n1` was tested. Which result_ITMP did it give?
A: 26.6%

Q: `CN[C@@H]1C(OC2[C@H](O[C@H]3[C@H](O)[C@@H](O)[C@H](NC(=N)N)[C@@H](O)[C@@H]3NC(=N)N)OC(C)[C@]2(O)CO)OC(CO)C(O)C1O` (stereo partly drawn) was tested. Which result_ITMP did it give?
A: -3.92%

Q: `CN1CCN(C2=Cc3ccccc3Oc3ccc(Cl)cc32)CC1` was tested. Which result_ITMP did it give?
A: 61.3%

Q: How did the result_ITMP turn out when `O=C(O[C@H]1CN2CCC1CC2)N(Cc1cc(F)c(F)c(F)c1)c1cccc(F)c1` was run?
A: 71.4%

Q: With `CCc1cccc(CC)c1N=C1NCCN1` as the compound, how does the result_ITMP read?
A: -5.43%

Q: `C[C@@H](O[C@H]1OCCN(Cc2nn(P(=O)(O)O)c(=O)[nH]2)[C@H]1c1ccc(F)cc1)c1cc(C(F)(F)F)cc(C(F)(F)F)c1` was tested. Which result_ITMP did it give?
A: 6.28%

Q: For `Oc1ccc2c3c1OC1C(O)CCC4(O)C(C2)N(CC2CCC2)CCC314` (stereo not drawn), which result_ITMP is on record?
A: 1.96%

Q: For `CCOc1cc(C(=O)N2CCC(N3CCN(C)CC3)CC2)ccc1Nc1ncc2c(n1)N(C1CCCC1)c1ccccc1C(=O)N2C`, which result_ITMP is on record?
A: 14.1%

Q: With `COc1cccc(CN2C[Si](C)(C)O[Si](C)(C)C2)c1` as the compound, how does the result_ITMP read?
A: -1.81%

Q: Which result_ITMP does the source give for `COc1ccc(Cc2nc(=O)c3c(C)nc([C@@H](CCCc4ccccc4)[C@@H](C)O)n3[nH]2)cc1OC` here?
A: 0.34%

Q: How did the result_ITMP turn out when `Cc1ccc(-c2n[nH]c3c2C(c2cccc(O)c2)N(c2ccc(C(=O)O)cc2)C3=O)cc1` (stereo not drawn) was run?
A: 0.62%

Q: For `COc1cc(C(=O)NCc2ccc(OCCN(C)C)cc2)cc(OC)c1OC`, which result_ITMP is on record?
A: -1.29%

Q: For `O=C(NOCC1CC1)c1ccc(F)c(F)c1Nc1ccc(I)cc1Cl`, which result_ITMP is on record?
A: 1.02%

Q: `COc1cc2c(cc1F)C(c1ccccc1Cl)=NC1=C(C)NNC1=N2` was tested. Which result_ITMP did it give?
A: -1.52%

Q: For `C#C[C@]1(O)CC[C@H]2[C@@H]3CCC4=CC(=O)CC[C@@H]4C3CC[C@@]21CC` (stereo partly drawn), which result_ITMP is on record?
A: -2.07%

Q: For `O=C(N[C@H]1CN2CCC1CC2)c1cc2cccc(Cl)c2s1`, which result_ITMP is on record?
A: 100%

Q: How did the result_ITMP turn out when `NC(=O)OCCCc1ccccc1` was run?
A: -6.09%

Q: Which result_ITMP does the source give for `CC(=O)c1ccc2c(c1)N(CCCN(C)C)c1ccccc1S2` here?
A: 42.6%

Q: Which result_ITMP does the source give for `O=C(O)COc1ccc(C(=O)c2cccs2)c(Cl)c1Cl` here?
A: -7.59%

Q: With `S=C(NC1CCCCC1)N1CCC(c2c[nH]cn2)CC1` as the compound, how does the result_ITMP read?
A: 1.61%

Q: With `CC1(C)[C@@H]2CC[C@@]1(C)C(=O)C2` [R4A_0000828_001 / SPE_K15714472] as the compound, how does the result_ITMP read?
A: -1%

Q: Which result_ITMP does the source give for `CN[C@@H]1[C@H](OC2[C@H](O[C@H]3[C@H](O)[C@@H](O)[C@H](NC(=N)N)[C@@H](O)[C@@H]3NC(=N)N)O[C@@H](C)[C@]2(O)C=O)O[C@@H](CO)[C@H](O)[C@H]1O` (stereo partly drawn) here?
A: -1.71%

Q: For `c1ccc(CNc2ncnc3nc[nH]c23)cc1`, which result_ITMP is on record?
A: -8.79%

Q: How did the result_ITMP turn out when `c1ccc2c(Cc3c[nH]c4ccccc34)c[nH]c2c1` was run?
A: -4.8%

Q: With `O=C(O[C@H]1CN2CCC1CC2)N1CCc2ccccc2[C@@H]1c1ccccc1` as the compound, how does the result_ITMP read?
A: 59.2%

Q: For `Cc1cnc(Nc2ccc(OCCN3CCCC3)cc2)nc1Nc1cccc(S(=O)(=O)NC(C)(C)C)c1`, which result_ITMP is on record?
A: 122%

Q: `C=CCN1CC[C@@]2(C)c3cc(O)ccc3C[C@H]1[C@H]2C` was tested. Which result_ITMP did it give?
A: -0.02%

Q: For `CN(CCCN1c2ccccc2CCc2ccccc21)CC(=O)c1ccc(Cl)cc1`, which result_ITMP is on record?
A: 13.8%

Q: `CCCC[C@H](NC(C)=O)C(=O)N[C@H]1CC(=O)NCCCC[C@@H](C(=O)O)NC(=O)[C@H](Cc2c[nH]c3ccccc23)NC(=O)[C@H](CCCNC(=N)N)NC(=O)[C@@H](Cc2ccccc2)NC(=O)[C@H](Cc2cnc[nH]2)NC1=O` was tested. Which result_ITMP did it give?
A: -3.41%

Q: How did the result_ITMP turn out when `C/C=C(\C(=C\C)c1ccc(O)cc1)c1ccc(O)cc1` was run?
A: 0.7%

Q: With `CCOC(=O)c1ccc(-n2cc(Cc3cnc(OCC)nc3)c(=O)nc2SCc2ccc(F)cc2)cc1` as the compound, how does the result_ITMP read?
A: -1.15%

Q: For `c1cnc2c([O][Ga]([O]c3cccc4cccnc34)[O]c3cccc4cccnc34)cccc2c1`, which result_ITMP is on record?
A: 5.3%

Q: Which result_ITMP does the source give for `Cn1ncc(Cl)c1-c1cc(C(=O)N[C@H](CN)Cc2cccc(F)c2)sc1Cl` here?
A: 69.5%

Q: `COc1ccc(CNCc2cccc3ccccc23)cc1` was tested. Which result_ITMP did it give?
A: 11.4%

Q: `Cn1cnc([N+](=O)[O-])c1Sc1[nH]cnc2ncnc1-2` was tested. Which result_ITMP did it give?
A: -1.78%

Q: Which result_ITMP does the source give for `COc1ccc2c(C)nc(Nc3nc(=O)c(C)c(C)[nH]3)nc2c1` here?
A: 0.3%

Q: How did the result_ITMP turn out when `Cc1ccccc1N(C)C(=O)c1ccc(S(=O)c2nccs2)c([N+](=O)[O-])c1` (stereo not drawn) was run?
A: 70.1%

Q: `NC1C[C@H]1c1ccccc1` (stereo partly drawn) was tested. Which result_ITMP did it give?
A: -1.26%

Q: Which result_ITMP does the source give for `NCCCC(O)(P(=O)([O-])O)P(=O)(O)O` here?
A: 0.52%

Q: For `CC(=O)O[C@H]1CC[C@@]2(C)C(=CC[C@@H]3[C@@H]2CC[C@]2(C)C(c4cccnc4)=CC[C@@H]32)C1`, which result_ITMP is on record?
A: 2.09%

Q: With `C=C[C@]1(C)C[C@@H](OC(=O)CS[C@@H]2C[C@H]3CC[C@@H](C2)N3C)[C@]2(C)[C@H](C)CC[C@]3(CCC(=O)[C@H]32)[C@@H](C)[C@@H]1O` as the compound, how does the result_ITMP read?
A: 12.9%

Q: Which result_ITMP does the source give for `COc1cc(N2CCC(N3CCN(C)CC3)CC2)ccc1Nc1ncc(Cl)c(Nc2ccccc2S(=O)(=O)C(C)C)n1` here?
A: -2.93%

Q: For `CCCCCCCC(=O)N[C@H](CN1CCCC1)[C@H](O)c1ccc2c(c1)OCCO2`, which result_ITMP is on record?
A: 51.9%

Q: For `CC1(C)S[C@@H]2[C@H](NC(=O)C(C(=O)[O-])c3ccccc3)C(=O)N2[C@H]1C(=O)[O-]` (stereo partly drawn), which result_ITMP is on record?
A: -1.48%

Q: With `C[C@]12C=CC(=O)C=C1CC[C@@H]1[C@@H]2CC[C@]2(C)OC(=O)CC[C@@H]12` as the compound, how does the result_ITMP read?
A: -2.34%

Q: How did the result_ITMP turn out when `CC(=O)OCC1=C(C(=O)[O-])N2C(=O)[C@@H](NC(=O)CSc3ccncc3)[C@H]2SC1` was run?
A: -1.36%

Q: `COc1cc2c3cc1Oc1cc(ccc1O)C[C@@H]1c4c(cc(OC)c(O)c4Oc4ccc(cc4)C[C@@H]3N(C)CC2)CC[N+]1(C)C` was tested. Which result_ITMP did it give?
A: -3.39%

Q: How did the result_ITMP turn out when `CN(c1nccc(=O)[nH]1)C1CCN(c2nc3ccccc3n2Cc2ccc(F)cc2)CC1` was run?
A: 0.52%

Q: How did the result_ITMP turn out when `COC(=O)[C@]12CCC(C)(C)C[C@H]1[C@H]1C(=O)C=C3[C@@]4(C)C=C(C#N)C(=O)C(C)(C)[C@@H]4CC[C@@]3(C)[C@]1(C)CC2` was run?
A: -10.9%
